# A number with no mark means an inactive call. Activity calls are given as the source filed them. Calls come from the whole dose curve; as a rule, active = well fitted curve in the direction sought with a large enough effect in the repeat runs; inconclusive = weak or mixed curves; inactive = flat fitted curve, though single readings scatter.
# Assay: qHTS assay to test for compound auto fluorescence at 535 nm (green) in HepG2 cell free culture (AID 720686)
# Details: Cell-free medium, green autofluorescence 485/535 nm; series mostly up to 91.3 µM; fluorescence, % of fluorescein control: at the top concentration
# % is set by controls: 0 for no effect and ±100 for the full control effect.
SMILES,"fluorescence, % of fluorescein control",outcome
CC(C)CCCCCCOC(=O)C1CCCCC1C(=O)OCCCCCCC(C)C (stereo not given),0.142%,
OCCCCCCCl,0.0265% [at 95.7 µM],
CCCCCCCC/C=C\CCCCCCCC(=O)OC[C@@H](O)[C@H]1OC[C@H](O)[C@H]1O,,inactive
Cc1cccc(Nc2ccncc2S(=O)(=O)NC(=O)NC(C)C)c1,0.0067% [at 18.6 µM],
CNC(=O)NC,0.0324% [at 95.7 µM],
O=C(/C=C/c1ccccc1)NCCO,-0.005% [at 46 µM],
O=C(O)c1ccccc1C(=O)OCc1ccccc1,-0.113%,
NC(Cc1c[nH]c2ccccc12)C(=O)O (stereo not given),0.0593% [at 46 µM],
N#CCCOCCOCCC#N,-0.051%,
COC(OC)C(C)c1ccccc1 (stereo not given),-0.048%,
Cc1ccccc1N1CCN(CCc2nnc3n2CCCC3)CC1,-0.0733% [at 46 µM],
CCN1CN(CC)CN(CC)C1,0.0718%,
O=P(O)(O)OCC(O)CO (stereo not given),0.0227% [at 46 µM],
Cc1cccc(NC(=S)N(C)C)c1,-0.0981%,
CCCCCCCC[Si](OCC)(OCC)OCC,0.0493%,

# Assay: qHTS assay to test for compound auto fluorescence at 460 nm (blue) in HepG2 cells (AID 720687)
# Details: autofluorescence 405/460 nm, 1 h; series mostly up to 91.3 µM; fluorescence, % of fluorescent control: at the top concentration
# In short: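 Blue-channel autofluorescence (Ex/Em 405/460 nm, triamterene-equivalent) was measured after 1 hr compound exposure at 37 C, 5% CO2. Cells were HepG2, plated overnight at 37 C in MEM plus 10% FBS.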
SMILES,"fluorescence, % of fluorescent control",outcome
O=c1[nH]c(=O)c2ccccc2o1,-0.0115% [at 46 µM],
Cc1cc(O)c2c(c1)C(=O)c1cccc(O)c1C2=O,-0.0847% [at 46 µM],
FC(F)(F)/C(=N\OCC1OCCO1)c1ccc(Cl)cc1,0.125%,
CC(C)=CC(C)(C)C,-0.0545%,
C=CCOCC(CO)(COCC=C)COCC=C,-0.0048%,
C[C@H](CCC(=O)NCC(=O)O)[C@H]1CC[C@H]2[C@@H]3[C@H](O)C[C@@H]4C[C@H](O)CC[C@]4(C)[C@H]3C[C@H](O)[C@]12C,-0.0021%,
O=S(=O)(O)CCO,0.137% [at 95.7 µM],
C[N+](C)(C)CC(O)CCl (stereo not given),-0.12%,
CN(C)CCOCCN(C)CCO,-0.0319%,
CN(C)CCCNCCC#N,0.0776%,
C=CC(C)(O)CC/C=C(\C)CC (stereo not given),0.0383%,
O=C(Nc1cccc(C2=NCCN2)c1)Nc1cccc(C2=NCCN2)c1,-0.0402% [at 46 µM],
CC(C)(c1ccc(Oc2ccc3c(c2)C(=O)OC3=O)cc1)c1ccc(Oc2ccc3c(c2)C(=O)OC3=O)cc1,-0.0568%,
CO/N=C(/C(=O)N[C@@H]1C(=O)N2C(C(=O)O)=C(Cn3nnc(C)n3)CS[C@H]12)c1csc(N)n1,-0.0418% [at 46 µM],
CC(=O)OCCCc1ccccc1,0.139%,
COc1cc2c3cc1Oc1cc(ccc1O)C[C@@H]1c4c(cc(OC)c(O)c4Oc4ccc(cc4)C[C@@H]3N(C)CC2)CC[N+]1(C)C,0.0547% [at 46 µM],
SCCSCCS,-0.131%,
CC1=NN(c2ccc(S(=O)(=O)O)cc2)C(=O)C1N=Nc1ccccc1 (stereo not given),-0.515%,

SMILES,"fluorescence, % of fluorescent control",outcome
CCNC(=O)NCCCOc1cccc(CN2CCCCC2)c1,0.0286% [at 46 µM],
C1CCN2C[C@@H]3C[C@@H](CN4CCCC[C@@H]34)[C@H]2C1,-0.0841% [at 18.6 µM],
CC(C)CCCCCCOC(=O)C1CCCCC1C(=O)OCCCCCCC(C)C (stereo not given),-0.216%,
OCCCCCCCl,-0.152% [at 95.7 µM],
CCCCCCCC/C=C\CCCCCCCC(=O)OC[C@@H](O)[C@H]1OC[C@H](O)[C@H]1O,,inactive
Cc1cccc(Nc2ccncc2S(=O)(=O)NC(=O)NC(C)C)c1,-0.0073% [at 18.6 µM],
CNC(=O)NC,0.087% [at 95.7 µM],
O=C(/C=C/c1ccccc1)NCCO,-0.0211% [at 46 µM],
O=C(O)c1ccccc1C(=O)OCc1ccccc1,-0.0331%,
NC(Cc1c[nH]c2ccccc12)C(=O)O (stereo not given),0.639% [at 46 µM],
N#CCCOCCOCCC#N,-0.0231%,
COC(OC)C(C)c1ccccc1 (stereo not given),-0.0031%,
Cc1ccccc1N1CCN(CCc2nnc3n2CCCC3)CC1,1.16% [at 46 µM],
CCN1CN(CC)CN(CC)C1,0.007%,
O=P(O)(O)OCC(O)CO (stereo not given),0.0109% [at 46 µM],
Cc1cccc(NC(=S)N(C)C)c1,-0.115%,
CCCCCCCC[Si](OCC)(OCC)OCC,-0.166%,

# Reference: PubChem BioAssay (Tox21)
